Laboratory results published in PubChem BioAssay (NCI).
Compounds without any hit were thinned out: in the full panel of roughly 79,000, 15% have a hit. The source made the active and inactive calls. Rule as the data show it: active = growth inhibition above about 70%; inactive = the rest.

Key:
[1] = NCI Yeast Anticancer Drug Screen. Data for the wt1 strain (AID 149);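 also: 0% = growth of vehicle-treated wt1 cultures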; conditions: S. cerevisiae wt1 strain (SPY 50644) growth inhibition, active compounds read high
Outline: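 Measured: growth of wt1 yeast under compound versus vehicle treatment, reported as inhibition.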

[2] = NCI Yeast Anticancer Drug Screen. Data for the rad50EPP+ strain (AID 151);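 also: 0% = growth of vehicle-treated control cultures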; conditions: S. cerevisiae rad50 mutant strain, active compounds read high
Outline: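 Read-out is yeast growth inhibition relative to vehicle; cells used were the rad50EPP+ strain.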

[3] = NCI Yeast Anticancer Drug Screen. Data for the mgt1 strain (AID 153); conditions: S. cerevisiae mgt1 mutant growth inhibition, active compounds read high
Outline: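 Measured: inhibition of mgt1 yeast growth by compound, normalized to vehicle-treated cultures.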

[4] = NCI Yeast Anticancer Drug Screen. Data for the rad50 strain (AID 155);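 also: 0% = growth of vehicle-only cultures of the same strain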; conditions: S. cerevisiae rad50 strain growth inhibition, active compounds read high
Outline: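 Growth of the mutant yeast was measured after compound exposure and referenced to vehicle-treated cultures.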

[5] = NCI Yeast Anticancer Drug Screen. Data for the mec2-1 strain (AID 157); conditions: S. cerevisiae mec2-1 strain, active compounds read high
Outline: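 Using mec2-1 yeast: add compound, measure growth, express inhibition versus vehicle-treated cultures.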

[6] = NCI Yeast Anticancer Drug Screen. Data for the rad14 strain (AID 159);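 also: 0% = growth of vehicle-treated control cultures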; conditions: S. cerevisiae rad14 strain growth inhibition, active compounds read high
Outline: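 Here, inhibition of yeast growth was measured after compound exposure, using a strain with a genetic defect in DNA damage repair and vehicle-treated cultures as the reference.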

[7] = NCI Yeast Anticancer Drug Screen. Data for the sgs1 mgt1 strain (AID 161);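 also: 0% = growth of cultures given vehicle only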; conditions: S. cerevisiae sgs1 mgt1 strain, active compounds read high
Outline: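 Compounds are added to genetically altered yeast, and growth is compared with cultures given vehicle alone to give percent inhibition.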

[8] = NCI Yeast Anticancer Drug Screen. Data for the CLN2oe strain (AID 163);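 also: 0% = growth of vehicle-only control cultures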; conditions: S. cerevisiae CLN2oe strain, active compounds read high
Outline: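 Whole-cell yeast growth assay. A strain engineered for altered cell-cycle control received compound, and inhibition relative to vehicle-treated cultures was recorded.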

[9] = NCI Yeast Anticancer Drug Screen. Data for the cln2 rad14 strain (AID 165);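 also: 0% = growth equal to vehicle treated cultures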; conditions: S. cerevisiae cln2 rad14 strain, active compounds read high
Outline: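 Yeast strain cln2 rad14, bearing defects in cell cycle control and DNA repair, serves as the test system; values reflect growth inhibition compared with vehicle.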

[10] = NCI Yeast Anticancer Drug Screen. Data for the bub3 strain (AID 167); conditions: S. cerevisiae bub3 mutant strain, active compounds read high
Outline: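 Whole-cell yeast assay. The mutant strain was incubated with compounds, and growth inhibition was determined by comparison with vehicle-treated cells.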

[11] = NCI Yeast Anticancer Drug Screen. Data for the wt2 strain (AID 169);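 also: 0% = growth of vehicle-treated yeast cultures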; conditions: S. cerevisiae wt2 strain growth inhibition, active compounds read high
Outline: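 Treated yeast vs. vehicle-treated yeast: growth inhibition determined.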

[12] = NCI Yeast Anticancer Drug Screen. Data for the mlh1 strain (AID 171);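 also: 0% = growth of vehicle-treated control cultures of the same strain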; conditions: S. cerevisiae mlh1 strain growth inhibition, active compounds read high
Outline: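 A yeast strain with a defined genetic lesion serves as the test organism. Cultures receive compound or vehicle, and growth is measured.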

[13] = NCI Yeast Anticancer Drug Screen. Data for the sgs1 strain (AID 173);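 also: 0% = growth of vehicle-only control cultures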; conditions: S. cerevisiae sgs1 mutant, active compounds read high
Outline: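 A genetically defined yeast mutant is incubated with the test compound, and its growth is compared to that of the same strain given vehicle.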

[14] = NCI Yeast Anticancer Drug Screen. Data for the mlh1 rad18 strain (AID 175); conditions: S. cerevisiae mlh1 rad18 strain growth inhibition, active compounds read high
Outline: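 Steps: expose repair-defective yeast to compound; measure growth; express inhibition against vehicle-treated controls.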

[15] = NCI Yeast Anticancer Drug Screen. Data for the rad18 strain (AID 177); conditions: S. cerevisiae rad18 mutant growth inhibition, active compounds read high
Outline: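 Measured value is growth inhibition of a yeast strain bearing a DNA repair alteration, referenced to vehicle-treated cells.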

[16] = at 5.0 µM (retest, dose inferred, filed as 0.5)
[17] = at 50.0 µM (retest, dose inferred, filed as 5.0)

Measured: growth inhibition

O=C1c2ccccc2-c2ccc(NC(=O)C3CCCCC3C(=O)O)cc21 (stereo unspecified)
inactive: [1]; at 1.2 µM 0% | [1]; at 3.7 µM -2% | [1]; at 11.0 µM -1% | [1]; at 33.0 µM 7% | [1]; at 100.0 µM 40% | [2]; at 1.2 µM 4% | [2]; at 3.7 µM 15% | [2]; at 11.0 µM 22% | [2]; at 33.0 µM 34% | [2]; at 100.0 µM 55% | [3]; at 1.2 µM -2% | [3]; at 3.7 µM -2% | [3]; at 11.0 µM -3% | [3]; at 33.0 µM 13% | [4]; at 1.2 µM 4% | [4]; at 3.7 µM 5% | [4]; [16] 3% | [4]; at 11.0 µM 10% | [4]; at 33.0 µM 24% | [4]; [17] 22% | [4]; at 50.0 µM 43.1% | [4]; at 100.0 µM 64% | [5]; at 1.2 µM 4% | [5]; at 3.7 µM 6% | [5]; [16] 18% | [5]; at 11.0 µM 5% | [5]; at 33.0 µM 18% | [5]; [17] 15% | [5]; at 50.0 µM 42.6% | [5]; at 100.0 µM 67% | [6]; at 1.2 µM -2% | [6]; at 3.7 µM -12% | [6]; at 11.0 µM -2% | [6]; at 33.0 µM 1% | [7]; [16] -2% | [7]; [17] 7% | [7]; at 50.0 µM 42.3% | [8]; at 1.2 µM -9% | [8]; at 3.7 µM -5% | [8]; at 11.0 µM -10% | [8]; at 33.0 µM -2% | [8]; at 100.0 µM 40% | [9]; [16] -20% | [9]; [17] -58% | [9]; at 50.0 µM 12.7% | [10]; at 1.2 µM 44% | [10]; at 3.7 µM 55% | [10]; [16] 6% | [11]; at 1.2 µM 0% | [11]; at 3.7 µM -1% | [11]; at 11.0 µM 1% | [11]; at 33.0 µM 24% | [12]; at 1.2 µM 7% | [12]; at 3.7 µM 3% | [12]; at 11.0 µM 4% | [12]; at 33.0 µM 1% | [13]; at 1.2 µM 3% | [13]; at 3.7 µM 7% | [13]; at 11.0 µM 15% | [13]; at 33.0 µM 41% | [14]; [16] -7% | [14]; [17] 34% | [14]; at 50.0 µM 41.2% | [15]; at 1.2 µM 12% | [15]; at 3.7 µM 2% | [15]; at 11.0 µM 16% | [15]; at 33.0 µM 31%
active: [3]; at 100.0 µM 72% | [6]; at 100.0 µM 86% | [10]; at 11.0 µM 72% | [10]; at 33.0 µM 80% | [10]; [17] 78% | [10]; at 50.0 µM 90.5% | [10]; at 100.0 µM 90% | [11]; at 100.0 µM 80% | [12]; at 100.0 µM 77% | [13]; at 100.0 µM 85% | [15]; at 100.0 µM 72%

Cc1ccnc(NS(=O)(=O)c2ccc(Nc3c4ccccc4nc4ccccc34)cc2)n1
active: [1]; at 100.0 µM 76% | [2]; at 33.0 µM 73% | [2]; at 100.0 µM 74% | [3]; at 100.0 µM 84% | [4]; at 3.7 µM 79% | [4]; [16] 77% | [4]; at 11.0 µM 90% | [4]; at 33.0 µM 91% | [4]; [17] 90% | [4]; at 50.0 µM 84.8% | [4]; at 100.0 µM 88% | [5]; at 33.0 µM 76% | [5]; [17] 77% | [5]; at 50.0 µM 71.2% | [5]; at 100.0 µM 83% | [6]; at 100.0 µM 81% | [7]; [17] 74% | [7]; at 50.0 µM 77.6% | [10]; at 50.0 µM 76.2% | [11]; at 100.0 µM 74% | [12]; at 100.0 µM 84% | [13]; at 100.0 µM 86% | [14]; [17] 74% | [15]; at 100.0 µM 79%
inactive: [1]; at 1.2 µM 14% | [1]; at 3.7 µM 20% | [1]; at 11.0 µM 21% | [1]; at 33.0 µM 48% | [2]; at 1.2 µM 30% | [2]; at 3.7 µM 41% | [2]; at 11.0 µM 64% | [3]; at 1.2 µM 37% | [3]; at 3.7 µM 33% | [3]; at 11.0 µM 54% | [3]; at 33.0 µM 66% | [4]; at 1.2 µM 50% | [5]; at 1.2 µM 18% | [5]; at 3.7 µM 32% | [5]; [16] 15% | [5]; at 11.0 µM 45% | [6]; at 1.2 µM 10% | [6]; at 3.7 µM 10% | [6]; at 11.0 µM 26% | [6]; at 33.0 µM 58% | [7]; [16] 14% | [9]; [16] 17% | [9]; [17] 35% | [9]; at 50.0 µM 35.5% | [10]; at 1.2 µM -12% | [10]; at 3.7 µM -21% | [10]; [16] 26% | [10]; at 11.0 µM -20% | [10]; at 33.0 µM 30% | [10]; [17] 44% | [10]; at 100.0 µM 63% | [11]; at 1.2 µM -10% | [11]; at 3.7 µM -18% | [11]; at 11.0 µM -3% | [11]; at 33.0 µM 44% | [12]; at 1.2 µM 37% | [12]; at 3.7 µM 33% | [12]; at 11.0 µM 54% | [12]; at 33.0 µM 66% | [13]; at 1.2 µM 24% | [13]; at 3.7 µM 26% | [13]; at 11.0 µM 43% | [13]; at 33.0 µM 69% | [14]; [16] 26% | [14]; at 50.0 µM 37.7% | [15]; at 1.2 µM 16% | [15]; at 3.7 µM 19% | [15]; at 11.0 µM 36% | [15]; at 33.0 µM 65%

O=C(O)NCC1CCCCC1 (tested in a mixture with another compound)
inactive: [1]; at 1.2 µM -1% | [1]; at 3.7 µM -4% | [1]; at 11.0 µM -4% | [1]; at 33.0 µM -5% | [1]; at 100.0 µM -4% | [2]; at 1.2 µM 0% | [2]; at 3.7 µM -4% | [2]; at 11.0 µM -3% | [2]; at 33.0 µM 7% | [2]; at 100.0 µM 4% | [3]; at 1.2 µM -2% | [3]; at 3.7 µM -4% | [3]; at 11.0 µM -4% | [3]; at 33.0 µM -4% | [3]; at 100.0 µM 16% | [4]; at 1.2 µM 2% | [4]; at 3.7 µM -3% | [4]; [16] 1% | [4]; at 11.0 µM -6% | [4]; at 33.0 µM 7% | [4]; [17] 38% | [4]; at 50.0 µM -12.8% | [5]; at 1.2 µM -3% | [5]; at 3.7 µM -1% | [5]; [16] -15% | [5]; at 11.0 µM -4% | [5]; at 33.0 µM -5% | [5]; [17] 19% | [5]; at 50.0 µM 8.35% | [5]; at 100.0 µM 22% | [6]; at 1.2 µM 0% | [6]; at 3.7 µM -6% | [6]; at 11.0 µM -5% | [6]; at 33.0 µM -1% | [6]; at 100.0 µM 61% | [7]; [16] -2% | [7]; [17] 39% | [7]; at 50.0 µM -35.7% | [8]; at 1.2 µM 1% | [8]; at 3.7 µM -7% | [8]; at 11.0 µM -6% | [8]; at 33.0 µM -5% | [8]; at 100.0 µM 26% | [9]; [16] -4% | [9]; [17] 11% | [9]; at 50.0 µM 33% | [10]; at 1.2 µM -4% | [10]; at 3.7 µM -4% | [10]; [16] -5% | [10]; at 11.0 µM -7% | [10]; at 33.0 µM -2% | [10]; [17] 10% | [10]; at 50.0 µM 0.5% | [10]; at 100.0 µM 58% | [11]; at 1.2 µM -2% | [11]; at 3.7 µM 2% | [11]; at 11.0 µM -5% | [11]; at 33.0 µM -4% | [11]; at 100.0 µM 37%
active: [4]; at 100.0 µM 83%
